FMDV antiviral = High Throughput Screening for Foot and Mouth Disease Virus Antivirals. FMDV antiviral cell-based qHTS. Potency, µM (doses to about 57.9 µM), inactives show top-dose activity change, negative = inhibition, actives largely listed as inhibitors. 410,000 tested, 1.2% active. AID 1159524, 2015; calls by dose curve; tested in HEK293T cells; also: read-out not given here; nearly all actives have a fitted effect of over 45% in size
VACV Venus inh = qHTS for Stage-Specific Inhibitors of Vaccinia Orthopoxvirus: Venus Reporter Primary qHTS | Vaccinia virus Venus reporter expression, fluorescence | Potency, µM (doses to about 36.5 µM), without a hit: at the top dose activity change, negative = inhibition, hits mostly inhibitors | 330,000 tested, 0.46% active; calls by dose curve; tested in A549 cells; also: nearly all actives have a fitted effect of over 30% in size
Lassa entry inh = qHTS for Inhibitors of binding or entry into cells for Lassa Virus. AID 540256, 2011. Lassa virus pseudotype entry inhibition, cell reporter. 300,000 tested, 1.2% active. Potency, µM (top dose mostly 37.9 µM), for inactives: at the highest dose activity change, negative = inhibition, usual class: inhibitors; calls by dose curve; tested in HEK293 cells; also: nearly all actives have a fitted effect of over 50% in size
Vaccinia mCherry = qHTS for Stage-Specific Inhibitors of Vaccinia Orthopoxvirus: mCherry Reporter Primary qHTS. Vaccinia virus mCherry reporter infection, fluorescence. Potency, µM (doses to about 36.5 µM), for the others: top-dose activity change, negative = inhibition, most hits filed as inhibitors. 310,000 tested, 0.63% active. AID 720579, 2013; calls by dose curve; tested in A549 cells; also: nearly all actives have a fitted effect of over 35% in size
MARV entry inh = qHTS for inhibitors of binding or entry into cells for Marburg Virus | Marburg virus pseudotyped entry inhibition, cell reporter | Potency, µM (doses to about 37.8 µM), for the others: at the top dose activity change, negative = inhibition, actives largely listed as inhibitors | 300,000 tested, 1.8% active | AID 540276, 2011; calls by dose curve; tested in HEK293 cells
Sm TGR inh = qHTS Assay for the Inhibitors of Schistosoma Mansoni Peroxiredoxins. Schistosoma mansoni thioredoxin glutathione reductase (TGR), Q962Y6. purified TGR, DTNB reduction, TNB absorbance 405 nm. Potency, µM (doses to about 114 µM), inactives show top-dose activity change, negative = inhibition, actives largely listed as inhibitors. 360,000 tested, 3% active. AID 485364, 2010; active = well fitted inhibition curve with a large enough effect; inconclusive = small, poorly fitted or top-dose-only effect; inactive = no such curve, though single readings can be large or run the other way; also: nearly all actives have a fitted effect of over 60% in size
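Kinetic colorimetric format: TGR-catalysed, NADPH-driven DTNB reduction monitored via TNB absorbance. Enzyme dispensed at 20 nM; compound exposure 15 min at room temperature before reaction start.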
Active calls of the source: *; i = inactive; u = inconclusive; x = no result shown; [ ] = another dose, or the depositor's remark. This is a sample that favours compounds with a hit; in the whole collection about 5.4% have one here. % is scaled to controls: 0 for no effect and ±100 for the full control effect; potency is read from the fitted curve at half-maximal effect.

SMILES	FMDV antiviral	VACV Venus inh	Lassa entry inh	Vaccinia mCherry	MARV entry inh	Sm TGR inh
COc1cc(N=c2ssnc2Cl)c(OC)cc1Cl	u	u	u	u	16.4µM*	u
COc1ccccc1CNC(=O)c1cnc(N2CCCC2)nc1C	-1.3%	-10.8%	-0.7%[46.1 µM]	0.5%	x	4.9%
CC(=NNC(=S)SCc1ccccc1)c1ccccn1	u	u	1.58µM*	10µM*	0.891µM*	x
Cc1oc(-c2ccc(Cl)cc2)nc1CN1CCCC(C(=O)NCCc2ccccc2)C1 (stereo unspecified)	-8.2%	-20.1%	7.8%[46.1 µM]	-27.2%	22.0%[46.1 µM]	2.4%
COCCCNC(=O)CCc1c(C)nc2cc(-c3ccc(Cl)cc3)nn2c1C	5.6%	-7.4%	-9.2%[46.1 µM]	-7.1%	u	1.6%
Cc1ccc(NC(=O)c2c(C)oc3ncn(CC(C)C)c(=O)c23)nc1	-1.1%	-16.8%	27.2%[46.1 µM]	-26.3%	x	-11.6%
CC1=C(C(N)=O)C(c2cccs2)n2nc(-c3cccc(C)c3)nc2N1 (stereo unspecified)	0.2%	-14.0%	-0.4%	-8.2%	-11.4%	8.3%
O=C(CCN1CCCCC1c1cccnc1)NCc1ccccc1 (stereo unspecified)	2.5%	-10.8%	-8.0%	x	0.0%	35.5µM*
Cc1oc(/C=N/NS(=O)(=O)c2ccccc2)cc1Br	23.1%	-17.0%	0.9%	-25.3%	u	0.112µM*
CC(Sc1ncnc2ccccc12)C(=O)Nc1ccc2c(c1)OCCO2 (stereo unspecified)	15.8µM*	u	-22.7%	u	u	-13.0%
O=C(CSc1nnc(-c2ccccn2)n1Cc1ccco1)c1ccc(Cl)cc1	-16.7%	x	2.3%	x	-0.4%	20µM*
Cc1cc(C)c2nc(C(F)(F)F)c(C#N)c(N)c2c1	-7.6%	-10.5%	13.0%	-12.7%	u	9.5%
COC(=O)[C@]1(Cc2ccccc2)N[C@H](CN(C)C(=O)Nc2ccc(C(F)(F)F)cc2)[C@@H]2C(=O)N(Cc3ccccc3)C(=O)[C@@H]21	0.0%	10µM*	x	u	x	x
Cc1cccnc1C(NC(=O)C1CCN(Cc2ccc(Cl)cc2)CC1)c1ccccc1 (stereo unspecified)	-17.1%	-14.2%	x	i	x	x
Nc1cc2sc(-c3ccc(C(=O)O)cc3)nc2cc1Cl	-59.6%	1.7%	13µM*	-4.0%	13µM*	-11.8%
N#CC(=C1CCCC1)c1nc(-c2ccccc2O)cs1	13.2%	-21.4%	10µM*	x	u	25.1µM*
COc1ccc(NC(=O)N2CC3(CCN(C(=O)c4cc(C(F)(F)F)cc(C(F)(F)F)c4)CC3)C2)cc1	-13.2%	x	x	x	x	x
CNC(=O)COC(=O)/C=C/c1ccco1	-0.6%	-11.8%	x	-6.6%	x	25.1µM*
Cc1cccc(-c2nnc(SCCC(=O)O)o2)c1	u	0.1%	1.26µM*	-6.5%	u	-9.1%
Cc1c(CCOC(=O)CC23CC4CC(CC(C)(C4)C2)C3)sc[n+]1CC(=O)c1ccccc1	28.2µM*	x	x	x	x	-2.0%
CCCc1nnc(NC(=O)c2nc(S(=O)(=O)Cc3ccc(C)cc3)ncc2Cl)s1	35.5µM*	-9.5%	u	-13.9%	-1.7%[46.1 µM]	25.1µM*
CC(C)(C)c1ccc(C(=O)NC(=S)Nc2nc3c(s2)CCCC3)cc1	u	-20.6%	u	-6.6%	1.26µM*	-2.1%
Cc1c([C@@H]2Nc3ccccc3NC3=C2C(=O)CC(C)(C)C3)cnn1C	x	x	x	x	1.5%	x
CCOC(=O)NC(c1ccc(C(C)C)cc1)C(Cl)(Cl)Cl (stereo unspecified)	-15.3%	-3.5%	u	-11.0%	-60.1%	-15.9%
CCOC(=O)c1[nH]c(C)c(CCC(=O)N2CCN(c3cc(C)ccc3C)CC2)c1C	u	-27.4%	u	-17.8%	x	-7.6%
SMILES	FMDV antiviral	VACV Venus inh	Lassa entry inh	Vaccinia mCherry	MARV entry inh	Sm TGR inh
Cc1cc(C)n(CC(=O)O)c(=O)c1[N+](=O)[O-]	-15.4%	-15.5%	5.7%	i	-2.5%	39.8µM*
CN(C)CCN1C(=O)c2cccc3cc([N+](=O)[O-])cc(c23)C1=O	-21.9%	u	0.447µM*	1.12µM*	0.316µM*	x
S=C(NC1CCCCC1)N1CCn2cccc2C1c1ccncc1 (stereo unspecified)	-14.9%	-2.3%	5.8%	i	3.5%[46.1 µM]	u
CCOc1cc(CNC2CCCC2)cc(Cl)c1OCc1ccc(F)cc1	x	u	u	u	5.8µM*	0.9%
Cc1cc(N/N=C/c2cccc([N+](=O)[O-])c2)nc(-n2nc(C)cc2C)n1	-20.5%	-0.9%	3.4%[46.1 µM]	i	-17.5%[46.1 µM]	5.0%
N#Cc1ccc(N2Cc3ccccc3C2=NC(=O)c2cccs2)cc1	25.3%	4.3%	-5.6%	i	u	-2.7%
Cc1ccc2c(c1)CC1(CN2C)C(=O)NC(=O)N(c2cc(C)ccc2C)C1=O (stereo unspecified)	-16.5%	x	-0.4%	x	7.1%	-33.5%
CC(C)(C)OC(=O)C(Cc1ccc(OC(C)(C)C)cc1)NC(=O)CNC(=O)OCc1ccccc1 (stereo unspecified)	0.0%	u	u	11.2µM*	u	-0.7%
Cc1ccc(-c2csc3nc(SCC(N)=O)n(Cc4ccccc4)c(=O)c23)cc1	31.6µM*	u	-30.0%	-9.5%	u	-3.6%
COc1ccc(CNC(=O)O[C@]23C[C@H]4C(=O)N(c5ccccc5)C(=O)[C@H]4C[C@@]2(O)CN(S(=O)(=O)c2ccc(C)cc2)C3)cc1OC	-17.3%	-12.9%	x	i	x	x
Cc1ccc(-n2ncc3c(N4CCCCC4)ncnc32)cc1	u	-0.8%	u	-13.3%	x	2.7%
COc1ccc(OC)c(/C=C/c2cc3ccccc3c[n+]2C)c1	x	u	x	-15.4%	x	x
CCC(c1nnnn1Cc1ccc(F)cc1)N1CCN(C2CCCCC2)CC1 (stereo unspecified)	u	-26.8%	u	x	12.6µM*	-1.9%
Cc1nn(C)c2nc(-c3cccs3)cc(C(F)(F)F)c12	-26.4%	-9.0%	0.6%	-2.4%	u	-6.1%
Cc1cccc(Nc2n[nH]c(C)c2[N+](=O)[O-])c1	22.5%	-26.3%	u	-23.1%	12.6µM*	-3.1%
c1ccc(CCn2nnnc2CN2CCc3ccccc32)cc1	-10.6%	-12.8%	-17.5%	-18.5%	1.4%[46.1 µM]	12.6µM*
CC(=O)NC(c1ccc(Cl)cc1)c1ccc2cccnc2c1O (stereo unspecified)	-8.0%	x	x	x	x	x
Fc1ccccc1COc1ccc(Br)cc1CNCc1ccncc1	31.6µM*	-23.6%	-18.8%	-26.2%	u	-0.5%
